Molecules are shown by their SMILES. Screen size: about 300,000 compounds; about 37,000 (12%) were called active. Rule as the data show it: active = max response mostly above about 13% (no sharp cut-off); inactive = mostly below about 14%. Many of the other results were omitted from the sample, so actives are more common in it than they were.

The nature of this assay: Cycloheximide Counterscreen for Small Molecule Inhibitors of Shiga Toxin. Also: read at 38.3 µM for the half of the compounds with a filed dose; 0% is about no effect. To be noted: cell reporter, cycloheximide protein synthesis inhibition counterscreen; stronger effect = higher value. (In general: A counterscreen serves to expose hits that act by an unwanted route or on another target.)
As for `CSc1ccc(CNC(=O)c2ccc(NC(=O)C3=CSCCO3)cc2)cc1`, the max response is 3.98% (inactive). `CC(C)c1ccc(Nc2ncccc2C#N)cc1`: the max response is 43.2% (active). For the compound `Cc1cc(C(F)F)n2nc(C(=O)Nc3ccc(S(=O)(=O)NC45CC6CC(CC(C6)C4)C5)cc3)nc2n1`, the max response was -6.02% (inactive).

As to `Cc1ccc(NN=C2C(=O)OC(C)(C)OC2=O)c(C)c1`, the max response was 52% (active).

Turning to `O=C(NCCc1ccccc1)C1CCN(S(=O)(=O)c2ccc(Br)s2)CC1`, the max response is 11.9% (active). Consider `Cc1cc(C)cc(NC(=O)CCN2C(=O)c3ccccc3C2=O)c1`, for which the max response was 7.24% (inactive). Regarding `COc1ccc(C(=O)O/N=C(\N)c2ccccn2)cc1[N+](=O)[O-]`, the max response was 59.4% (active). `CC(NC(=O)COc1ccccc1)C(=O)NC1=NCCS1` (stereo not given): the max response was 4.07% (inactive).

`O=C(Nc1nsc(-c2ccccc2)n1)c1ccncc1`: the max response is 15.5% (active).

In the case of `COc1ccc(CNC(=O)C2CCN(C(=O)c3ccco3)CC2)cc1`, the max response was -5.74% (inactive).

As for `CC(C)c1ccc(NC(=S)NC2CC3C=CC2C3)cc1` (stereo not given), the max response was 51.4% (active). With `CCCC[C@H]1COCCS(=O)(=O)N1Cc1cccc(Cl)c1` the figure was 0.203% (inactive).

Consider `COc1ccc2c(c1)CCC/C2=N\OC(=O)c1ccccc1F`, for which the max response was 33% (inactive). With `CSc1ccc(/C=N\NC(=O)CC(=O)NC(C)C)cc1`, the max response was 1.43% (inactive). `COc1ccc(CCNc2nc(-c3cccc(NC(C)=O)c3)cs2)cc1OC`: the max response was 10.5% (inactive).

Take `CC(C)NS(=O)(=O)c1ccc(OCC(=O)NC2CCCCCC2)cc1`: the max response is 1.29% (inactive).

`CSCCC(NS(=O)(=O)c1ccc(C)cc1)C(=O)N1CCCC1` (stereo not given): the max response is -0.967% (inactive).

As for `O=C(Nc1cccc(Cl)c1)C1CCCN(c2cnccn2)C1` (stereo not given), the max response is 5.49% (inactive).

`Cc1ccc(S(=O)(=O)N(Cc2cc3ccccc3[nH]c2=O)CC2CCCO2)cc1` (stereo not given): the max response was -1.24% (inactive).

Consider `Cc1noc(NS(=O)(=O)c2ccc(NC(=O)c3oc4ccc(F)cc4c3C)cc2)c1C`, for which the max response is -2.38% (inactive). Turning to `N/C(=N\OC(=O)Cc1ccccc1[N+](=O)[O-])c1ccc(Br)cc1`, the max response was 11.4% (inactive). Turning to `O=C(C1CCN(S(=O)(=O)c2ccc(Br)s2)CC1)N1CCN(C2CCCCC2)CC1`, the max response was 3.94% (inactive).

In the case of `CC(C)c1ccc(S(=O)(=O)NC2CCCC2)cc1`, the max response was -3.21% (inactive). In the case of `CCOC(=O)c1sc(=NC(=O)/C=C/c2cccs2)n(C)c1C`, the max response is 45% (active).

For `COc1ccc(/C=C(\C#N)C(=O)NCCCn2ccnc2)cc1`, the max response was -5.64% (inactive). With `Cc1cccc(N2CCN(S(=O)(=O)c3ccc(-c4cc(C)no4)s3)CC2C)c1` (stereo not given) the figure was -3.69% (inactive); with `Cc1ccccc1N(C(=O)CNC(=O)c1cccs1)C(C(=O)NC1CCCC1)c1ccncc1` (stereo not given), -8.35% (inactive); with `Cc1cc(C)nc(-n2ncc3c2CC(c2ccc(C(C)C)cc2)CC3=O)n1` (stereo not given), 3.79% (inactive). With `O=C1C2CCCN2C(=O)N1CCCCN1CCN(c2cccc(C(F)(F)F)c2)CC1` (stereo not given), the max response is -0.302% (inactive).

As to `c1ccc(-c2ccc(OCCN3CCOCC3)cc2)cc1`, the max response is 47.6% (active).

The record behind these values is PubChem BioAssay AID2314 (National Center for Advancing Translational Sciences (NCATS), 2010).
